# Reference: the supplement of paper PMC8728848
# Only a selection was taken, and the strongest signals are over-represented in it overall.
# How the values were obtained:
# Test in all cases: glycan array binding signal (z-score within array); higher = stronger binding
# Conditions in all cases: glycan notation: IUPAC condensed, linker removed; mutation: D57L
# [1] = target: GlcNAc(b1-2)[GlcNAc(b1-4)]Man(a1-3)[GlcNAc(b1-4)][GlcNAc(b1-2)[GlcNAc(b1-6)]Man(a1-6)]Man(b1-4)GlcNAc(b1-4)GlcNAc
# Outline: (§1)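 Glycan array binding is given as a within-array Z-score, which can be read as non-binding when negative. The arrays, 3228 of them, came from the Consortium for Functional Glycomics database and were retained only where the protein sequence was available. Z-scores were averaged across arrays of the same protein sequence at different concentrations or buffers and across linkers.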
# [2] = target: GlcNAc(b1-3)Gal(b1-4)GlcNAc(b1-2)Man(a1-3)[GlcNAc(b1-3)Gal(b1-4)GlcNAc(b1-2)Man(a1-6)]Man(b1-4)GlcNAc(b1-4)GlcNAc
# Outline: as §1
# [3] = target: GlcNAc(b1-3)Gal(b1-4)GlcNAc(b1-3)Gal(b1-4)GlcNAc(b1-3)Gal(b1-4)GlcNAc(b1-3)Gal(b1-4)GlcNAc(b1-2)Man(a1-3)[GlcNAc(b1-3)Gal(b1-4)GlcNAc(b1-3)Gal(b1-4)GlcNAc(b1-3)Gal(b1-4)GlcNAc(b1-3)Gal(b1-4)GlcNAc(b1-2)Man(a1-6)]Man(b1-4)GlcNAc(b1-4)[Fuc(a1-6)]GlcNAc
# Outline: as §1
# [4] = target: GlcNAc(b1-3)Gal(b1-4)GlcNAc(b1-3)GalNAc
# Outline: as §1
# GlcNAc(b1-3)Man = target: GlcNAc(b1-3)Man
# Outline: as §1
# [5] = target: GlcNAc(b1-4)Gal(b1-4)GlcNAc
# Outline: as §1
# Kdn(a2-6)Gal(b1-4)GlcNAc = target: Kdn(a2-6)Gal(b1-4)GlcNAc
# Outline: as §1
# Man(a1-2)Man(a1-3)Man = target: Man(a1-2)Man(a1-3)Man
# Outline: as §1
# Man(a1-3)[Man(a1-6)]Man = target: Man(a1-3)[Man(a1-6)]Man
# Outline: as §1
# [6] = target: Man(a1-3)[Man(a1-6)]Man(a1-6)[Man(a1-3)]Man
# Outline: as §1
# [7] = target: Man(a1-3)[Man(a1-6)]Man(b1-4)GlcNAc(b1-4)GlcNAc
# Outline: as §1
# [8] = target: Neu5Ac(a2-3)Gal(b1-3)GalNAc(b1-4)[Neu5Ac(a2-3)]Gal(b1-4)Glc
# Outline: as §1
# [9] = target: Neu5Ac(a2-3)Gal(b1-3)GlcNAc(b1-2)Man
# Outline: as §1
# [10] = target: Neu5Ac(a2-3)Gal(b1-3)GlcNAc(b1-2)Man(a1-3)[GlcNAc(b1-4)][Neu5Ac(a2-3)Gal(b1-3)GlcNAc(b1-2)Man(a1-6)]Man(b1-4)GlcNAc(b1-4)GlcNAc
# Outline: as §1
# [11] = target: Neu5Ac(a2-3)Gal(b1-3)GlcNAc(b1-6)GalNAc
# Outline: as §1
# [12] = target: Neu5Ac(a2-3)Gal(b1-3)GlcNAc6S
# Outline: as §1
# [13] = target: Neu5Ac(a2-3)Gal(b1-4)GlcNAc(b1-2)Man
# Outline: as §1
# [14] = target: Neu5Ac(a2-3)Gal(b1-4)GlcNAc(b1-3)Gal(b1-4)GlcNAc
# Outline: as §1
# [15] = target: Neu5Ac(a2-3)Gal(b1-4)GlcNAc(b1-3)Gal(b1-4)GlcNAc(b1-2)Man(a1-3)[Neu5Ac(a2-3)Gal(b1-4)GlcNAc(b1-3)Gal(b1-4)GlcNAc(b1-2)Man(a1-6)]Man(b1-4)GlcNAc(b1-4)GlcNAc
# Outline: as §1
# [16] = target: Neu5Ac(a2-3)Gal(b1-4)GlcNAc(b1-3)Gal(b1-4)GlcNAc(b1-3)Gal(b1-4)GlcNAc(b1-2)Man(a1-3)[Neu5Ac(a2-3)Gal(b1-4)GlcNAc(b1-3)Gal(b1-4)GlcNAc(b1-3)Gal(b1-4)GlcNAc(b1-2)Man(a1-6)]GalNAc
# Outline: as §1
# [17] = target: Neu5Ac(a2-3)Gal(b1-4)GlcNAc(b1-6)[Gal(b1-3)]GalNAc
# Outline: as §1
# [18] = target: Neu5Ac(a2-3)Gal(b1-4)[Fuc(a1-3)]GlcNAc(b1-6)[Neu5Ac(a2-3)Gal(b1-3)]GalNAc
# Outline: as §1
# Neu5Ac(a2-3)GalNAc = target: Neu5Ac(a2-3)GalNAc
# Outline: as §1
# [19] = target: Neu5Ac(a2-6)Gal(b1-4)GlcNAc(b1-3)[Neu5Ac(a2-6)Gal(b1-4)GlcNAc(b1-6)]GalNAc
# Outline: as §1
# [20] = target: Neu5Ac(a2-6)Gal(b1-4)GlcNAc6S
# Outline: as §1
# [21] = target: Neu5Ac(a2-6)GalNAc(b1-4)GlcNAc
# Outline: as §1
# [22] = target: Neu5Ac(a2-8)Neu5Ac(a2-3)Gal(b1-3)GalNAc(b1-4)[Neu5Ac(a2-3)]Gal(b1-4)Glc
# Outline: as §1
# [23] = target: Neu5Ac9Ac(a2-3)Gal(b1-4)GlcNAc
# Outline: as §1
# [24] = target: Neu5Gc(a2-6)Gal(b1-4)GlcNAc
# Outline: as §1
# [25] = target: Neu5Gc(a2-8)Neu5Gc(a2-3)Gal(b1-4)GlcNAc(b1-3)Gal(b1-4)GlcNAc
# Outline: as §1
binder,measurement,setting,value
PNGase F (Flavobacterium meningosepticum) (protein) GIPAPADNTVNIKTFDKVKNAFGDGLSQSAEGTFTFPADVTAVKTIKMFIKNECPNKTCLEWDRYANVYVKNKTTGEWYEIGRFITPYWVGTEKLPRGLEIDVTDFKSLLSGNTELKIYTETWLAKGREYSVDFDIVYGTPDYKYSAVVPVVQYNKSSIDGVPYGKAHTLALKKNIQLPTNTEKAYLRTTISGWGHAKPYDAGSRGCAEWCFRTHTIAINNSNTFQHQLGALGCSANPINNQSPGNWTPDRAGWCPGMAVPTRIDVLNNSLIGSTFSYEYKFQNWTNNGTNGDAFYAISSFVIAKSNTPISAPVVTNLDPHHHHHH,glycan array binding signal (z-score),[1],-0.146
same,glycan array binding signal (z-score),[2],0.239
same,glycan array binding signal (z-score),[3],0.677
same,glycan array binding signal (z-score),[4],0.274
same,glycan array binding signal (z-score),GlcNAc(b1-3)Man,2.62
same,glycan array binding signal (z-score),[5],-0.997
same,glycan array binding signal (z-score),Kdn(a2-6)Gal(b1-4)GlcNAc,0.05
same,glycan array binding signal (z-score),Man(a1-2)Man(a1-3)Man,-1.18
same,glycan array binding signal (z-score),Man(a1-3)[Man(a1-6)]Man,0.446
same,glycan array binding signal (z-score),[6],3.32
same,glycan array binding signal (z-score),[7],0.156
same,glycan array binding signal (z-score),[8],0.797
same,glycan array binding signal (z-score),[9],-0.518
same,glycan array binding signal (z-score),[10],0.012
same,glycan array binding signal (z-score),[11],0.237
same,glycan array binding signal (z-score),[12],1.09
same,glycan array binding signal (z-score),[13],3.1
same,glycan array binding signal (z-score),[14],-0.525
same,glycan array binding signal (z-score),[15],0.19
same,glycan array binding signal (z-score),[16],0.914
same,glycan array binding signal (z-score),[17],2.77
same,glycan array binding signal (z-score),[18],0.57
same,glycan array binding signal (z-score),Neu5Ac(a2-3)GalNAc,1.19
same,glycan array binding signal (z-score),[19],-0.712
same,glycan array binding signal (z-score),[20],0.924
same,glycan array binding signal (z-score),[21],-1
same,glycan array binding signal (z-score),[22],-0.06
same,glycan array binding signal (z-score),[23],-1.04
same,glycan array binding signal (z-score),[24],0.069
same,glycan array binding signal (z-score),[25],-0.629
